Measured values taken from ChEMBL document CHEMBL4513141, “CO-ADD screening of NIH (USA) - Clinical Collection” (2021).
Out of some 23,000 compounds screened, about 30 (0.1%) showed an effect of 50% or more. What follows is part of a selection rich in strong results, with near analogues and random picks from the rest. Results with a measured potency or affinity are listed apart.

Each compound was assayed on Pseudomonas aeruginosa. Conditions: Concentration 20 uM; ASSAY_TEST Inhibition of Bacterial Growth; detection method Absorption (OD600); MEDIA CAMHB; plate type 384well; NBS; CORNING #3640; time 18 hr.
CCOC(=O)[C@H](CCc1ccccc1)N[C@@H](C)C(=O)N1Cc2ccccc2C[C@H]1C(=O)O.Cl [QUINAPRIL HYDROCHLORIDE] showed an Inhibition of 14.62%. For CN1C(C(=O)Nc2ccccn2)=C(O)c2ccccc2S1(=O)=O.O, the Inhibition was 7.03%. CCOC(=O)[C@H](CCc1ccccc1)N[C@@H](C)C(=O)N1[C@H](C(=O)O)C[C@@H]2CCC[C@@H]21 was tested, and the Inhibition was 53.62%. Work on O=c1c(O[C@@H]2O[C@H](CO)[C@H](O)[C@H](O)[C@H]2O)c(-c2ccc(O)c(O)c2)oc2cc(O)cc(O)c12 [HYPEROSIDE] yielded an Inhibition of 12.67%. Compound Cc1cnc(NC(=O)C2=C(O)c3ccccc3S(=O)(=O)N2C)s1 [MELOXICAM] has an Inhibition of 4.04%. CCOC(=O)[C@@H](CCc1ccccc1)N[C@@H](C)C(=O)N1CCC[C@H]1C(=O)O.O=C(O)/C=C\C(=O)O was tested, and the Inhibition was 1.23%. O=c1c(O[C@@H]2O[C@H](CO)[C@@H](O)[C@H](O)[C@H]2O)c(-c2ccc(O)c(O)c2)oc2cc(O)cc(O)c12 [ISOQUERCETIN] showed an Inhibition of 60.53%. In the case of CCOC(=O)OC(C)OC1=C(C(=O)Nc2ccccn2)N(C)S(=O)(=O)c2ccccc21 (stereo unspecified) [AMPIROXICAM], the Inhibition is reported as 53.02%. Work on N[C@@H]1CONC1=O [CYCLOSERINE] yielded an Inhibition of 60.23%. Work on C[C@@H]1O[C@@H](OC[C@H]2O[C@@H](Oc3c(-c4ccc(O)c(O)c4)oc4cc(O)cc(O)c4c3=O)[C@H](O)[C@@H](O)[C@@H]2O)[C@H](O)[C@H](O)[C@H]1O [RUTIN] yielded an Inhibition of 17.85%. Cl.Nc1c2c(nc3ccccc13)CCCC2 [TACRINE HYDROCHLORIDE] was tested, and the Inhibition was 19.73%.
